Data on 102 molecules can be found in PubChem BioAssay AID686979 (National Center for Advancing Translational Sciences (NCATS), 2013).

In all, about 420,000 compounds went through this assay and about 50,000 (12%) were called active. A call without a number means that no potency is given here. About 26% were inconclusive and are not listed. The call rests on the fitted dose curve; in most records, active means well fitted inhibition curve with a large enough effect; inconclusive means small, poorly fitted or top-dose-only effect; inactive means flat fitted curve, though single readings scatter. This excerpt belongs to a sample that is enriched for actives.
Potency means the concentration at half of the fitted maximal effect.

A short description of this test: qHTS for Inhibitors of human tyrosyl-DNA phosphodiesterase 1 (TDP1): qHTS in cells in presence of CPT. Further: nearly all actives have a fitted effect of over 55% in size. As to conditions: chicken DT40 Tdp1-/-;hTDP1 cells + 20 nM CPT, ATP luminescence, 48 h; series mostly up to 46.2 µM. The method in brief: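 Chicken DT40 Tdp1-/- cells complemented with human TDP1, 400 cells/well, exposed to compounds plus 20 nM camptothecin for at least 48 h at 37 C; viability read as ATP content by CellTiter-Glo luminescence.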
On the technique in general: qHTS replaces the single test concentration by a dilution series.
`CCN(CC)CCNCc1ccc(OCc2ccc(Cl)nc2)c(OC)c1`: the Potency result was “inactive”.
The result for `Cc1ccccc1CN1C(=O)CSCC1(C)C(=O)Nc1c(C)cccc1C` (configuration not stated) reads “inactive”; that for `COc1cccc(/C=C/c2ccc3ccccc3n2)c1OC(C)=O`, “inactive”; that for `NS(=O)(=O)c1ccc(CNC(=O)c2cc(S(=O)(=O)N3CCOCC3)ccc2N2CCCC2)cc1`, “inactive”.
The result for `COc1cc(OC)c(C(=O)NCc2ccc3c(c2)OCO3)cc1OC` reads “inactive”; that for `CC1=C(C(N)=O)C(c2ccc(Br)cc2)n2ncnc2N1` (configuration not stated), “inactive”; that for `O=C(Nc1ccccc1)Oc1cccc2cccnc12`, 0.651 µM (active).
As for `CC(Sc1nncs1)C(=O)NCc1ccc2c(c1)OCO2` (configuration not stated), the Potency entry is “inactive”.
The result for `O=C(CC1Oc2ccc(Cl)cc2NC1=O)NCc1ccccc1` (configuration not stated) reads “inactive”.
Take `O=C(COc1ccccc1)N1CCc2ccccc2C1`: the Potency result is “inactive”.
The result for `CSc1ccccc1NC(=O)c1cc(Cl)sc1Cl` reads “inactive”.
`CCOC(=O)/C(=C\c1ccc([N+](=O)[O-])cc1)C(=O)c1cc(C(C)=O)c(Nc2ccccc2)s1`: the Potency is 0.58 µM (active).
In the case of `Cn1cc(C(=O)NCc2ccccc2F)cn1`, the Potency result is “inactive”.
Take `CSc1ccccc1C(=O)NCc1ccccc1`: the Potency entry is “inactive”.
The result for `Cc1c(NC(=O)C(C)(C)C)cccc1-c1nc2ccccc2s1` reads 13 µM (active); that for `CCOC(=O)C(C(=O)OCC)C(C#N)c1ccccc1` (configuration not stated), “inactive”.
Take `CCOC(=O)C1CCCN(CC(=O)Nc2cc(C)c3c(=O)oc4ccccc4c3n2)C1` (configuration not stated): the Potency entry is “inactive”.
Regarding `O=C(Nc1c2c(nc3ccccc13)CCCC2)c1ccccc1Br`, the Potency result was “inactive”.
With `CCCCNC(=O)N1CCCC(N(C)CCc2ccc(OC)c(OC)c2)C1` (configuration not stated) the entry was “inactive”; with `COc1ccccc1CSc1nc2ccccc2[nH]1`, “inactive”; with `CC(=O)Nc1ccc(S(=O)(=O)N2CCSCC2)cc1`, “inactive”.
In the case of `C=CCn1c(CCNC(=O)c2ccccc2F)nnc1SCC(=O)Nc1ccc(OC)cc1`, the Potency result is “inactive”.
On to `CCN(CCCNC(=O)CSc1cc(=O)n(C)c2cc(Cl)ccc12)Cc1ccccc1`, for which the Potency entry is “inactive”.
With `Cc1ccc(S(=O)(=O)NCC(=O)N2CCOCCOCCOCCOCC2)cc1` the entry was “inactive”; with `Cn1cccc1/C=C1\SC(=O)N(CC(=O)Nc2ccc(F)cc2)C1=O`, “inactive”; with `COc1ccc(-c2nc(SCC(=O)N3CCOCC3)n[nH]2)cc1`, “inactive”.
The result for `O=C(c1[nH]ncc1-c1ccc(Cl)cc1)C1CO1` (configuration not stated) reads 1.03 µM (active).
As for `CCOc1cccc(C(=O)Nc2nnc(-c3cccs3)s2)c1`, the Potency result is “inactive”.
The result for `CCOc1ccccc1NC(=O)CCc1nnc2ccc(NCc3ccco3)nn12` reads “inactive”; that for `NC(N)=N/N=C/c1ccc(OCc2ccc(Cl)cc2Cl)cc1`, 25.9 µM (active); that for `CC1(C(=O)Nc2ccc3c(c2)OCCO3)CN(S(C)(=O)=O)CC(=O)N1Cc1cccc(F)c1` (configuration not stated), “inactive”.
On to `Cc1ccccc1NC(=O)c1cc2c([nH]c1=O)CC(C)(C)CC2=O`, for which the Potency result is “inactive”.
`O=C(COC(=O)c1n[nH]c2ccccc12)Nc1ccccc1Br`: the Potency result was “inactive”.
The result for `Cn1c(=O)c2c(SCC(=O)N3CCc4ccccc43)nc(-c3ccc(Cl)cc3)nc2n(C)c1=O` reads “inactive”; that for `CCNS(=O)(=O)c1ccc(CCC(=O)N2CCN(c3ccc(OC)cc3)CC2)cc1`, “inactive”; that for `COc1ccc(OCCCCN2CCC(C)CC2)cc1`, “inactive”.
The result for `COc1cccc(-c2cc(NC(C)=O)c3ncc(-c4cccc(C(C)=O)c4)n3c2)c1` reads 23.1 µM (active).
Turning to `Cc1cc2c(cc1C)C(c1cccc(OC(C)C)c1)CC(=O)N2` (configuration not stated), the Potency is 16.4 µM (active).
With `COc1cc(C2CC(=O)Oc3cc(OC)c(OC)c(OC)c32)cc(OC)c1OC` (configuration not stated) the entry was “inactive”; with `COc1cccc(CNCCc2c[nH]c3ccccc23)c1OCc1ccccc1F`, 10.3 µM (active).
On to `CC(C)(C)NC(=O)NC(=O)COC(=O)C1(C)CC1(Cl)Cl` (configuration not stated), for which the Potency result is “inactive”.
The result for `S=C(Nc1ccc(Br)cc1)NC1CCN(Cc2ccccc2)CC1` reads 16.4 µM (active); that for `CCn1nc(C(=O)NNS(=O)(=O)c2cc(/C=C/C(=O)O)cc(OC)c2OC)c2ccccc2c1=O`, “inactive”; that for `CCCn1nc(NS(=O)(=O)c2ccc(F)cc2)c2cc3ccccc3nc21`, “inactive”.
The result for `COc1cc2c(cc1OC)[C@@H](Cc1cc(OC)c(OC)c(OC)c1)[N+](C)(CCCOC(=O)CC/C=C/CCC(=O)OCCC[N+]1(C)CCc3cc(OC)c(OC)cc3[C@H]1Cc1cc(OC)c(OC)c(OC)c1)CC2` (some centres not stated) reads “inactive”; that for `CCc1nc2ccc(C(=O)N3CCN(c4cccc(Cl)c4)CC3)cc2nc1CC`, “inactive”; that for `CS(=O)(=O)N1CCN(c2cccc(Cl)n2)CC1`, “inactive”.
Take `O=C(CN1C(=O)NC2(CCOc3ccccc32)C1=O)NCc1ccc(F)cc1` (configuration not stated): the Potency result was “inactive”.
With `Cc1c(NC(=S)NCc2ccc(F)cc2)cccc1[N+](=O)[O-]` the figure was 20.6 µM (active); with `Cc1ccc(N(C(=O)CNC(=O)c2ccco2)C(C(=O)NC2CCCC2)c2ccncc2)cc1` (configuration not stated), “inactive”.
As for `O=C(C1CCCN(S(=O)(=O)c2cccc3nonc23)C1)N1CCN(c2ccccc2F)CC1` (configuration not stated), the Potency is 18.4 µM (active).
For `CCOC(=O)C1C(c2ccc(OC)c(OC)c2)c2c([nH][nH]c2=O)CC1(C)O` (configuration not stated), the Potency result was “inactive”.
`Cc1cc(C)c(S(=O)(=O)N(C)CC(=O)NCC2CCCO2)c(C)c1` (configuration not stated): the Potency entry is “inactive”.
`COc1cccc(CNC(=O)C2CCCN(S(=O)(=O)N3CC(C)CC(C)C3)C2)c1` (configuration not stated): the Potency entry is “inactive”.
The result for `COc1ccccc1Oc1ccc(N2CC(C(=O)OCC(=O)c3ccc(F)cc3)CC2=O)cc1` (configuration not stated) reads “inactive”; that for `Cn1nc(C(F)(F)F)c2cc(C(=O)N3CCOCC3)sc21`, “inactive”; that for `Cc1nnc(N/N=C/c2ccccn2)[nH]c1=O`, 4.61 µM (active).
Take `CC1(C(=O)NS(=O)(=O)Cc2cccc(Cl)c2)CCN1C(=O)Cc1ccccc1` (configuration not stated): the Potency entry is “inactive”.
For `COC(=O)c1ccc(CSc2nncn2C)cc1`, the Potency entry was “inactive”.
The result for `Cc1ccc(S(=O)(=O)Nc2nc(C)cc(N/N=C/c3ccc(O)cc3)n2)cc1` reads “inactive”; that for `Cc1cc(C)c(S(=O)(=O)c2cc(F)ccc2C)c(=O)[nH]1`, “inactive”; that for `COc1cccc(CN(C)CC(=O)Nc2sc3c(c2C#N)CCC3)c1`, “inactive”.
For `CC(C)c1nc(SCC(=O)Nc2cccc(C(=O)O)c2)c2c3c(sc2n1)CCCC3`, the Potency entry was “inactive”.
With `CC(=O)NC(CC(=O)Nc1ccc(S(=O)(=O)N2CCOCC2)cc1)c1ccccc1` (configuration not stated) the entry was “inactive”; with `CC(C)n1c(-c2cccs2)nc2ccccc21`, “inactive”; with `COc1ccc(S(=O)(=O)N2CCN(CC(=O)N3c4ccccc4CC3C)CC2)cc1OC` (configuration not stated), “inactive”.
Regarding `Cc1csc2nc(COC(=O)c3cccc(N(C)C)c3)cc(=O)n12`, the Potency entry was “inactive”.
The result for `COC(=O)c1ccccc1C(=O)NCc1nc(N2CCCC2)c2cccc(C)c2n1` reads “inactive”.
With `O=C(COc1ccc(Cl)cc1)Nc1ccc2c(c1)OCO2` the entry was “inactive”.
With `C[C@H]1Cn2cnc(C(=O)N[C@@H](Cc3c[nH]c4ccccc34)C(=O)OC(C)(C)C)c2C(=O)N1` the entry was “inactive”; with `Cn1nccc1C(=O)NC1CCCc2c1cnn2-c1ccccc1F` (configuration not stated), 4.61 µM (active); with `CC(=O)Nc1ccc(NC(=O)COc2ccc(S(=O)(=O)NC(C)c3ccccc3)cc2)cc1` (configuration not stated), “inactive”.
With `O=C(N/N=C/c1ccccn1)c1ccc(S(=O)(=O)N2CCCCCC2)cc1`, the Potency entry is “inactive”.
For `COc1ccc(N(C)C(=O)C2CCN(S(=O)(=O)c3cc(Br)cc4c3N(C(C)=O)CC4)CC2)cc1`, the Potency result was “inactive”.
As for `COc1cc(S(=O)(=O)Nc2ncn[nH]2)ccc1Cl`, the Potency result was “inactive”.
The result for `CCC(C)C(N=C1NS(=O)(=O)c2ccccc21)C(=O)N1CCC(C)CC1` (configuration not stated) reads “inactive”.
With `O=C(NCCc1ccc(F)cc1)c1ccc2nccnc2c1`, the Potency entry was “inactive”.
The result for `C=CCn1c(=S)[nH]c2nc3c(cc2c1=O)COC(C)(C)C3` reads “inactive”.
For `COc1ccc(-n2nnnc2-c2nc3ccccc3s2)cc1`, the Potency result was “inactive”.
With `CCCC(=O)Nc1cc2nn(-c3ccccc3)nc2cc1C` the entry was “inactive”.
With `Cc1ccc2oc(=O)c3cnn(CC(=O)N4CCN(c5cccc(Cl)c5)CC4)c3c2c1` the entry was “inactive”; with `CC1CC(C)CN(CCCNC(=O)c2csc3c2CCCCC3)C1` (configuration not stated), “inactive”.
As to `Cc1ccc(NS(=O)(=O)c2c(C)[nH]c(C)c2C(=O)N2CCCCC2)c(C)c1`, the Potency entry was “inactive”.
For `COc1cccc(OCC(=O)NNC(=O)c2cnccn2)c1`, the Potency result is “inactive”.
With `CCn1c(SCc2cc(=O)n3ccsc3n2)nc2ccccc21` the entry was “inactive”; with `CCc1ccc(NC(=O)CS(=O)CC(=O)N2CCN(c3ccccc3F)CC2)cc1` (configuration not stated), “inactive”.
The result for `Cc1cccc(C(=O)Nc2ccc(S(=O)(=O)N3CCCCC3c3cccnc3)cc2)c1` (configuration not stated) reads 23.1 µM (active); that for `CC1(C)C=Cc2c(ccc(C(=O)/C=C/c3ccccc3)c2O)O1`, 7.94 µM (active).
With `O=C(NCc1ccc2c(c1)OCO2)C(=O)NCC1OCCN1S(=O)(=O)c1ccc(F)cc1` (configuration not stated) the entry was “inactive”; with `COc1cc(OC)c(S(=O)(=O)Nc2ccccc2C(=O)O)cc1S(=O)(=O)Nc1ccccc1C(=O)O`, “inactive”; with `Oc1ccc(/C=N/Nc2ccc(C(F)(F)F)cn2)cc1O`, 2.91 µM (active).
In the case of `COc1ccc(C2CC(=O)Nc3c2c(=O)nc2c(C)cccn32)cc1OC` (configuration not stated), the Potency result is “inactive”.
For `CCOc1cc(C2C(C(=O)Nc3ccc(OC)cc3)=C(C)Nc3nc(SC)nn32)ccc1O` (configuration not stated), the Potency entry was “inactive”.
The result for `S=C(NCC1CCCO1)N1CCN(c2ccc(Cl)c(Cl)c2)CC1` (configuration not stated) reads 20.6 µM (active).
The result for `CCn1c(SCC(=O)N(C)C2CCS(=O)(=O)C2)nnc1-c1cccs1` (configuration not stated) reads “inactive”; that for `CC1CCN(C(=O)C2CCN(S(=O)(=O)N3CCC4(CC3)OCCO4)CC2)CC1`, “inactive”; that for `CC(C)CCNC(=O)c1ccc2c(Cl)c3c(nc2c1)CCC3`, “inactive”.
The result for `O=C(COC(=O)c1ccccc1SCC(=O)NC1CCCCC1)NC1CCCCC1` reads “inactive”.
Take `COC(C/C=C/C(=O)[C@@H](C)OCc1ccccc1)OC`: the Potency was 18.4 µM (active).
For the molecule `COc1ccc(C(C)=O)cc1COc1ccc(Cl)c(C)c1`, the Potency is 10.3 µM (active).
Turning to `CCC(=O)Nc1ccc(C(=O)Nc2ccc3c(c2)C(=O)N(CC2CCCO2)C3=O)cc1` (configuration not stated), the Potency entry is “inactive”.
As for `Cc1noc(C)c1-c1nc(Nc2ccccc2)c2ccccc2n1`, the Potency entry is “inactive”.
